Source: PubChem BioAssay
The list is not random: actives were taken first. Their share in the collection is about 3.8%.
MT1-MMP txn act = MT1-MMP promoter reporter activation – cell-based, luciferase luminescence, primary screen. HT1080 MT1-MMP promoter luciferase reporter, overnight; active compounds read high. AID 750, 2007. 86,000 compounds, 0.16% hits. activation factor at 10 µM;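 active = activation factor of at least 2 for MT1-MMP transcription at 10 µM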
ERa coact inh = ERα–SRC-1 coactivator interaction inhibitors, primary screen, biochemical, TR-FRET, ERα LBD, estradiol-bound. Estrogen receptor (Homo sapiens), P03372. TR-FRET ER-alpha LBD / SRC-1 peptide. inhibition, % at 25.6 µM. 86,000 compounds, 1.7% hits. AID 629, 2007; in the data active = inhibition above about 50%
ERb SRC1 inh = inhibitors of ERβ-SRC1 coactivator interaction, primary screen, biochemical, TR-FRET, ERβ LBD, SRC-1 peptide | TR-FRET ER-beta LBD / SRC1-Cy5 peptide binding; receptor agonist-loaded with 1 µM estradiol | AID 633, 2007 | inhibition, % at 25.6 µM | Estrogen receptor beta (Homo sapiens), Q92731 | 86,000 compounds, 1.3% hits;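 active = compounds whose percent inhibition of the receptor-coactivator binding signal exceeds about 50% in the single-dose screen, limit read from the data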
ERa coact pot = enhancers of ERα–SRC-1 coactivator binding, primary screen, biochemical, TR-FRET, ERα LBD, low estradiol; Estrogen receptor (Homo sapiens), P03372; TR-FRET ERalpha-LBD/SRC-Cy5 coactivator binding, 2 h; 100 = basal binding, no effect; coactivator binding (% of control), % at 25.6 µM; 86,000 compounds, 1.3% hits; in the data active = activity above about 200%;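 also: binding measured in presence of low estradiol as agonist stimulus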
DAT uptake mod = changed hDAT dopamine uptake under cocaine IC80, either direction, primary screen, cocaine antagonist project, cell-based, LLC-PK1 hDAT, [14C]-dopamine uptake, MLSMR | LLC-PK1 hDAT cells, [14C]-dopamine uptake with cocaine IC80; actives deviate in either direction | Sodium-dependent dopamine transporter (Homo sapiens), Q01959 | B-score at 10 µM | 110,000 compounds, 1.3% hits | AID 449768, 2010;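 active = Z score or B-score, a plate-position-corrected score, falls beyond the plate's 99.7% confidence bounds, in either direction; inactive = both scores lie inside the 99.7% bounds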
Target sequence (Q01959 whole entry, looked up): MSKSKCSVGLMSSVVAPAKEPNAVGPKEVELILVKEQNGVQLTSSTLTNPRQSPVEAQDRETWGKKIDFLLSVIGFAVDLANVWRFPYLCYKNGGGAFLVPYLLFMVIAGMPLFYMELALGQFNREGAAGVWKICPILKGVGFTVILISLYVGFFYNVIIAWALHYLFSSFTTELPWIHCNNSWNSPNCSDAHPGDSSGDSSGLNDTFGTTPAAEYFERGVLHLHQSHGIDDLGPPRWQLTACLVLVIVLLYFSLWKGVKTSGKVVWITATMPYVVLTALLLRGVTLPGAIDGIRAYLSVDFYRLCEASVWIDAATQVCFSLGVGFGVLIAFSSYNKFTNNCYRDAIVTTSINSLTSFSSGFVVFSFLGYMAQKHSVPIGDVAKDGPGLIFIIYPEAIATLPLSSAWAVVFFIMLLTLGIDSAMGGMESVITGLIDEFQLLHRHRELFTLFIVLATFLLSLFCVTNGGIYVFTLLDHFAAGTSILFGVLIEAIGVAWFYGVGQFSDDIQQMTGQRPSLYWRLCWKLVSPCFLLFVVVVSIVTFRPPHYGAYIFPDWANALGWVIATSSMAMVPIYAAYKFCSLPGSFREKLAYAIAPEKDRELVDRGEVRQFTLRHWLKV
A number is an active result; - = inactive; . = no result shown; [ ] = remark or other dose.

SMILES	MT1-MMP txn act	ERa coact inh	ERb SRC1 inh	ERa coact pot	DAT uptake mod
CCc1ccc(-n2nc3ccc(NC(=O)c4ccc5c(c4)OCO5)cc3n2)cc1	.	-	-	362[fluorescence artefact?]	-
Cc1noc(C)c1CSc1nnc(-c2ccccc2)n1Cc1ccco1	-	-	-	-	-
CNc1oc(-c2ccccc2)nc1C#N	-	-	-	-	-7.8
COc1ccc(-c2[nH]c(-c3ccccc3)nc2SCC(=O)NC2CCCC2)cc1	.	.	.	.	4.7
CCOC(=O)C1CCN(C(=O)c2ccc3snnc3c2)CC1	-	-	-	-	-
O=C1CC(/C=C/c2ccco2)=Nc2ccccc2N1	-	58	-	-	-
Cc1ccc(Cn2c(C(C)Nc3nc(C)cs3)nc3cc(Cl)c(Cl)cc32)cc1 (stereo not drawn)	.	.	.	.	-
O=C(O)C1CC=CCC1C(=O)NCc1ccc2c(c1)OCO2 (stereo not drawn)	-	-	-	-	-
O=C(CSc1nnc(-c2ccc(Cl)cc2)o1)N1CCN(c2ccccc2)CC1	-	73.2[fluorescence artefact?]	54.0	-	.
C=CCn1c(SCC(=O)NCc2ccccc2)nnc1C1CCCCC1	-	-	-	-	-
O=S(=O)(Nc1nc2ccccc2nc1Nc1ccc2c(c1)OCCO2)c1cccs1	-	70[fluorescence artefact?]	71[fluorescence artefact?]	-	-
COc1ccc(C2CC(c3ccccc3)Nc3nc(N)nn32)cc1 (stereo not drawn)	-	-	-	-	2.5
CSc1ccc(Cl)c(C(=O)OCC(=O)NCc2ccco2)c1	-	52[fluorescence artefact?]	-	-	-
CCOc1ccccc1CNC(=O)Cn1c(=O)oc2ccccc21	.	-	55[fluorescence artefact?]	-	-
COc1ccc(-n2nnnc2SCC(=O)c2ccc3c(c2)OCCO3)c(OC)c1	-	-	-	-	.
C/C(N)=C(/C#N)C(=O)CSc1nnc(Cc2ccccc2F)n1N	-	69	81	-	-
N#Cc1cc2ccccc2nc1SCc1ccccn1	-	-	-	-	-
COc1ccc(OCC(=O)OCCN2C(=O)c3ccccc3C2=O)cc1	-	59[fluorescence artefact?]	-	-	-
N#CC1=C(SCC(=O)Nc2cccc3cccnc23)NC(=O)C(C#N)C12CCCCC2 (stereo not drawn)	-	65.7[fluorescence artefact?]	51.5	-	-
CCOC(=O)/C(=N\Nc1cc(C(F)(F)F)ccc1Cl)N(CC)CC	.	.	.	.	-
Brc1ccc2[nH]c3c(N4CCc5ccccc5C4)ncnc3c2c1	-	-	-	495[fluorescence artefact?]	-
CC1(c2nnc(-c3ccc(F)cc3)o2)CC(c2ccc([N+](=O)[O-])cc2)=NO1 (stereo not drawn)	.	.	.	.	-
Cc1cc2cc(CNC(=O)c3ccc(S(=O)(=O)N(C)C)cc3)ccc2n1C	.	-	-	-	-
CN(C)/C=N/c1c(C#N)cnn1-c1ncnc2sc(-c3ccccc3)cc12	-	-	-	-	3.2
CC(C)(C)OC(=O)N1CCN(c2ccc(NC(=O)Cn3nnc(-c4ccccc4)n3)cc2)CC1	-	-	50	-	-
SMILES	MT1-MMP txn act	ERa coact inh	ERb SRC1 inh	ERa coact pot	DAT uptake mod
Cc1cc(NC(=O)C2CCCCC2)n(-c2nc3ccccc3[nH]2)n1	-	-	-	-	-
O=C(Cc1coc2cc3c(cc12)CCC3)OCc1cc(=O)n2c(n1)sc1ccccc12	-	76	72	-	-
CCOC(=O)c1nnc(-c2ccccc2)nc1NCc1ccccc1	.	.	.	.	-
COc1ccc(C)cc1-n1nnnc1SCC(=O)NC(=O)NCc1ccco1	-	73	-	-	-
CCOc1cccc(-c2cc(-c3n[nH]c(=S)n3CC)c3ccccc3n2)c1	.	.	.	.	2.38
COC(=O)CNC(=O)C1Nc2ccc(OC(F)(F)F)cc2C2C=CCC12 (stereo not drawn)	.	.	.	.	-
O=C(c1ccc2c(c1)OCO2)N1CCC2(CC1)Oc1ccc(Cl)cc1C(=O)C21CC(c2ccccc2)=NO1 (stereo not drawn)	.	.	.	.	-
CC(NC(=O)Nc1cccnc1)(C(F)(F)F)C(F)(F)F	-	-	-	-	-
CC(Oc1ccc(Cl)cc1Cl)c1nc(-c2ccc(NC(=O)c3ccco3)cc2)no1 (stereo not drawn)	-	-	-	-	-
O=S(=O)(c1ccccc1)N1CCN(C2CCN(Cc3ccccc3)CC2)CC1	-	-	-	-	-
